Compound activity as filed in PubChem.
Gal4-VP16 FLuc: Gal4-VP16 reporter inhibition counter-screen | Drosophila S2 Gal4-VP16 UAS-luciferase, luminescence, 20 h | Potency, µM (top dose mostly 53.6 µM), usual class: inhibitors | actives 3.5% (n = 310,000) | AID 2546;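 further: Gal4-VP16 expression switched on by copper sulfate through the metallothionein promoter; nearly all actives have a fitted effect of over 50% in size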
Coupling enz: coupling enzyme interference in Giardia aldolase counter-screen. coupling enzyme system counterscreen, AmpLite Red fluorescence. activity change, negative = inhibition, % at 58.2 µM, hits read low. actives 0.67% (n = 290,000). AID 2472; in the data active means activity change below about -30%
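First, compound is pin-transferred into glyceraldehyde-3-phosphate coupling-enzyme reagent at 57.5 uM final and held 10 min at RT. Next, substrate, coupling system and AmpLite Red are added. After 20 min RT, fluorescence (525/598 nm) is read.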
TSHR antag: human thyrotropin receptor antagonism; activity change, negative = inhibition, % at 11.5 µM; actives 0.2% (n = 330,000); AID 504810; TSHR-expressing cells, TSH-stimulated cAMP HTRF, 2 h; hits give low values;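 active means activity change below a set negative limit, meaning inhibition stronger than a set level, cut at about -70% in these data; inconclusive means activity change between two set negative limits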
Target sequence (P16473 whole entry, looked up): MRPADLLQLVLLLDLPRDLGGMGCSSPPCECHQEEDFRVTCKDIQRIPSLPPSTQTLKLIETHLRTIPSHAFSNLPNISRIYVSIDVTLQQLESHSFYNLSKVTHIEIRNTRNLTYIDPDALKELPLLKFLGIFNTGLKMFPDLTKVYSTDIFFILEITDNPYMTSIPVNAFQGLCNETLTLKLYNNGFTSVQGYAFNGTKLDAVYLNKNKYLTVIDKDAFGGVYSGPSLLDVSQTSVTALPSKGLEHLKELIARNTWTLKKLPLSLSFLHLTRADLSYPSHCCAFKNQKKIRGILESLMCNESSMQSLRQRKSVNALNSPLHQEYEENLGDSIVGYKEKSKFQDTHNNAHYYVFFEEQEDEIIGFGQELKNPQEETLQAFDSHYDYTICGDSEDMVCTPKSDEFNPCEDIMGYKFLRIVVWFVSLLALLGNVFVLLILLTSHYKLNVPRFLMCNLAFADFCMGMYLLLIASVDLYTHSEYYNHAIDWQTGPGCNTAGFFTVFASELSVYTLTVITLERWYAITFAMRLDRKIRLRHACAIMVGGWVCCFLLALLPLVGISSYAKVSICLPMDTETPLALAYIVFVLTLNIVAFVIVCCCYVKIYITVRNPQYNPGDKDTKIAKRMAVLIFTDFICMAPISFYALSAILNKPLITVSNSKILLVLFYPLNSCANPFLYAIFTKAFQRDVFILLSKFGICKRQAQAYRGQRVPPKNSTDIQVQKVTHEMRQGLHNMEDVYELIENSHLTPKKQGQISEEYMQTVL
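Antagonism was scored as loss of TSH-driven cAMP in TSHR cells, stimulated with 4nM TSH (EC80) for 2 hours at 37 deg C and detected by homogeneous HTRF competition immunoassay.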
ELG1 repair inh: ELG1-dependent DNA repair inhibition; HEK293T ELG1-luciferase reporter, luminescence, 16 h; DNA damage induced by 5-fluorouridine; Potency, µM (titrated, usually from 46.1 µM), actives largely listed as inhibitors; actives 2.3% (n = 330,000); AID 504467; further: nearly all actives have a fitted effect of over 55% in size
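Reporter activity after DNA damage by 5-fluorouridine is monitored. Compound-treated cells incubate 16 hr at 37 °C, then ONE-Glo is added for 30 min before luminescence reading.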
RORg inh: blocks mouse ROR gamma transcriptional activity; Potency, µM (top dose mostly 53.6 µM), most hits filed as inhibitors; Drosophila S2 Gal4-RORgamma UAS-luciferase reporter, 20 h; actives 5.4% (n = 310,000); P51450; further: nearly all actives have a fitted effect of over 60% in size
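Drosophila Schneider cells stably carrying a metallothionein-driven Gal4 DBD–ROR gamma fusion and a UAS-Photinus luciferase reporter were exposed to compound for 1 hr, then induced with copper sulfate (700 uM final) for 20 hr at ambient temperature before luminescence reading.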
Of the large screens only hits and unclear results are named; the others gave an inactive call; ! = repeats disagree. In the library only some 8% were active in any assay of this set; here they are far more common. Unless noted, the call rests on the fitted dose curve; in most records, active means well fitted curve in the direction sought with a large enough effect; inconclusive means small, poorly fitted or top-dose-only effect, or another doubt; inactive means no such curve, though single readings can be large; an effect the other way counts as inactive or inconclusive.

O=C(C1CCN(C2CC(=O)N(c3ccc(F)cc3)C2=O)CC1)N1CCOCC1 (stereo unspecified)	Gal4-VP16 FLuc inconclusive, RORg inh 13µM
COc1ccc(/C=N/Nc2nc(N3CCCC3)nc(N3CCCC3)n2)cc1	Gal4-VP16 FLuc inconclusive, ELG1 repair inh inconclusive, RORg inh 5µM
O=S(=O)(c1ccccc1)N(CC(O)COc1ccccc1)c1ccccc1 (stereo unspecified)	ELG1 repair inh inconclusive
COC(=O)N/N=C/c1cc(Cl)cc(Cl)c1OCc1ccccc1	none
O=C(COc1ccccc1)OC(C(=O)c1ccccc1)c1ccccc1 (stereo unspecified)	RORg inh 11µM
CC1CN(C(=O)/C=C/c2ccccc2Cl)CC(C)O1 (stereo unspecified)	none
CCN1CCN(c2ncnc3c2sc2nc(N4CCOCC4)c4c(c23)CCC4)CC1	none
COc1cccc(NC(=S)N2CCN(C)CC2)c1	none
O=C(Nc1ccc(Cl)cc1)NC1CCCc2ccccc21 (stereo unspecified)	none
Cc1ccc(NC(=O)CN(C)C(=O)c2cc(-c3ccco3)nc3ccccc23)cc1	ELG1 repair inh 13µM (no result: Gal4-VP16 FLuc, Coupling enz, RORg inh)
COc1ccc(OCC(=O)Nc2nccs2)cc1	Gal4-VP16 FLuc 7.94µM, ELG1 repair inh inconclusive, RORg inh 3.55µM
CC12C=C(/C=C/c3ccc(C(F)(F)F)cc3)C(C)(C1)C(c1ccc(C(F)(F)F)cc1)CC2=O (stereo unspecified)	none (no result: TSHR antag, ELG1 repair inh)
CCOC(=O)C(Sc1nnc(-c2ccncc2)o1)C(C)=O (stereo unspecified)	Gal4-VP16 FLuc 4.47µM, RORg inh 5.01µM
CCCCn1nnc(NC(=S)NC(=O)c2ccc(OCC)c([N+](=O)[O-])c2)n1	Gal4-VP16 FLuc 2.51µM, RORg inh 2.82µM (no result: Coupling enz)
Cc1ccc(-c2nc3ccccc3[nH]2)cc1NC(=O)/C=C/c1ccco1	ELG1 repair inh inconclusive
O=C(NNC1=C(C(=O)C(F)(F)F)CCC1)c1ccc(Br)cc1	Gal4-VP16 FLuc inconclusive, ELG1 repair inh inconclusive, RORg inh inconclusive
O=C(COC(=O)c1ccc([N+](=O)[O-])o1)Nc1cccc(S(=O)(=O)N2CCOCC2)c1	Gal4-VP16 FLuc 7.1µM, ELG1 repair inh inconclusive, RORg inh inconclusive
CCOc1ccccc1C(=O)N1CCC(n2nnc3cc(C(F)(F)F)ccc32)CC1	ELG1 repair inh 20.6µM
CCC(=O)N1CCc2cc(S(=O)(=O)NCCc3ccc(S(N)(=O)=O)cc3)ccc21	none
COC(=O)c1ccc(Cn2nc(-c3ccc(C)cc3)ccc2=O)cc1	none
S=C(NCc1ccccc1)N/N=C/c1cccs1	Gal4-VP16 FLuc 0.79µM, ELG1 repair inh inconclusive, RORg inh 0.4µM
Cc1ccc(C(=O)N/N=C\C2CC=CCC2)cc1[N+](=O)[O-] (stereo unspecified)	Gal4-VP16 FLuc inconclusive (no result: Coupling enz)
COc1ccc(-c2nnc(NC(=O)c3ccc([N+](=O)[O-])o3)o2)c(OC)c1	Gal4-VP16 FLuc 6.3µM, RORg inh 7.1µM
O=C(O)c1ccc2c(c1)C(=O)N([C@]1(C(=O)O)CC1c1ccccc1)C2=O (stereo partly specified)	none (no result: ELG1 repair inh)
CC1(C)Cc2c(cnn2-c2cccc(F)c2)C(NC(=O)c2ccc[n+]([O-])c2)C1 (stereo unspecified)	none (no result: Coupling enz)
O=C1c2ccccc2C(=O)c2c(NCc3cccnc3)cccc21	Gal4-VP16 FLuc 3.16µM
CN1CCN(c2ncc3ncc(=O)n(Cc4cccs4)c3n2)CC1	none (no result: TSHR antag, ELG1 repair inh)
CCOC(=O)C1CCCN(CC(=O)Nc2cc(C)cc(C)c2)C1 (stereo unspecified)	none
CC1CC(C)CN(C(=S)Nc2ccc(OC(F)F)cc2)C1 (stereo unspecified)	Gal4-VP16 FLuc inconclusive, RORg inh 11µM
CCOC(=O)C1CCN(C(=O)C2CCCN2S(=O)(=O)c2ccc(Cl)cc2)CC1 (stereo unspecified)	none
CC(C)Cn1c(-c2ccncc2)n[nH]c1=S	RORg inh inconclusive
